The results in this text go back to PubChem BioAssay (Tox21).

Where “and” joins values, the source holds several entries; their conditions need not be identical. Identical values can stand only once. Values without a mark were called inactive. Results filed as inconclusive are left out. Calls of active or inactive are those of the source. Unless noted, calls follow the shape of the dose curve; as a rule, active = well fitted curve in the direction sought with a large enough effect in the repeat runs; inconclusive = weak or mixed curves; inactive = no such curve, though single readings can be large; an effect the other way counts as inactive or inconclusive.

Test [1] is described as follows: qHTS assay for small molecules that induce genotoxicity in human embryonic kidney cells expressing luciferase-tagged ATAD5 (AID 651632). Also: nearly all actives have a fitted effect of over 15% in size. An outline of the steps: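 Reporter cells (HEK293T) express luciferase-tagged ATAD5, a protein that accumulates after DNA damage. Treat 16 hr at 37C/5% CO2, add Amplite, wait 30 min at RT, and read luminescence.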
Test [2] in a line: qHTS assay for small molecule agonists of the p53 signaling pathway - cell viability (AID 651633; calls by dose curve; also: nearly all actives have a fitted effect of over 30% in size; also: potency is read from the fitted curve at half-maximal effect). An outline of the steps:
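Viability counter-read: CellTiter-Glo luminescence (30 min, room temperature) in the same p53RE-bla plates. These plates had been exposed to compounds for 16 h at 37 C.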
Background: Quantitative high-throughput screening tests each substance at several concentrations.

Test [3] can be described thus: qHTS assay for small molecule disruptors of the mitochondrial membrane potential (AID 720635). Also: potency is read from the fitted curve at half-maximal effect. An outline of the steps: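 Mitochondrial membrane potential tracked with Mito-MPS dye, red aggregates (ex 540/em 590 nm) against green monomers (ex 490/em 535 nm). Compound treatment 1 hr at 37C, dye 30 min in HepG2.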
Test [4] can be described thus: qHTS assay to test for compound auto fluorescence at 590 nm (red) in HepG2 cells (AID 720674). Summed up: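 1 hr compound incubation on HepG2 cells, 37 C, 5% CO2; plate read ex 540 nm / em 590 nm; intensities reported as Rose Bengal sodium equivalents.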
Test [5] is described as follows: qHTS assay to test for compound auto fluorescence at 535 nm (green) in HepG2 cells (AID 720675).
Test [6] can be described thus: qHTS assay to test for compound auto fluorescence at 590 nm (red) in HEK293 cells (AID 720679). An outline of the steps:
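Autofluorescence equivalency to Rose Bengal sodium, 540/590nm, in HEK293 cells exposed overnight to 23 nL compound per well.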

The nature of test [7]: qHTS assay for small molecule disruptors of the mitochondrial membrane potential - cell viability (AID 720634; calls by dose curve; also: nearly all actives have a fitted effect of over 20% in size; also: potency is read from the fitted curve at half-maximal effect). An outline of the steps:
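Measuring cytotoxicity alongside mitochondrial potential, the screen quantified ATP by luminescence in HepG2 cells after 1 hr compound incubation and a 30 min room-temperature CellTiter-Glo step.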

A short description of test [8]: qHTS assay to test for compound auto fluorescence at 460 nm (blue) in HEK293 cells (AID 720678). Summed up: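 Auto fluorescence in the blue band was quantified as triamterene equivalency. HEK293 cells were seeded at 2,000/well, dosed after a 4-5 hr attachment, and kept overnight at 37C before the 405/460 nm reading.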
Test [9] in a line: qHTS assay for small molecules that induce genotoxicity in human embryonic kidney cells expressing luciferase-tagged ATAD5 - cell viability (AID 651634; calls by dose curve; also: nearly all actives have a fitted effect of over 25% in size; also: potency is read from the fitted curve at half-maximal effect). Summed up: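 Seeding of 2,000 HEK293T ATAD5-luciferase cells per well preceded pin-tool compound transfer. Plates sat 15.5 hr at 37C under 5% CO2, then fluorescence was read after 30 min with CellTiter-Fluor.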

In the case of `CC(=O)c1cc2c(cc1C)C(C)(C)C(C)CC2(C)C` (centres undefined), the Potency result in test [1] was “inactive”. For the same molecule, the figures for the Potency in test [2] and in test [3] were 61.1 µM (active) and 54.5 µM (active), respectively. Besides, the outcome in [4], in [5] and in test [6] was inactive.
As for `O=C1c2ccccc2C(=O)C1C(=O)C(c1ccccc1)c1ccccc1`, the Potency entry in [1] and in test [7] was “inactive” in each case. The Potency in [3] was 21.1 µM (active). For the same molecule, the molecule was classed as inactive in [4], in test [5] and in [6].
Turning to `ClP(Cl)(Cl)(Cl)Cl`, the Potency result in test [1], in test [2] and in [7] was “inactive” throughout. Further, the outcome in test [4], in test [5], in test [8] and in test [6] was inactive.
On to `CC(C)(OO)c1ccccc1`, for which the Potency entry in test [1], in test [2], in test [7] and in test [3] was “inactive” in each case. For the same molecule, the result in test [4], in test [5], in test [8] and in [6] was inactive.
`C=CC(=O)OCCCCO`: the Potency result in test [1], in test [2], in test [7] and in test [3] was “inactive” each time. Moreover, the result in [4], in test [5], in test [8] and in test [6] was inactive.
Take `OCCCBr`: the Potency entry in test [1], in test [2] and in test [7] was “inactive” each time. Also, the molecule was classed as inactive in test [4], in [5], in test [8] and in test [6].
On to `C/C=C/C=O`, for which the Potency entry in [1], in [2] and in test [9] was “inactive” each time. For the same molecule, the molecule was called inactive in [4], in test [5], in [8] and in [6].
Turning to `CC1C(=O)C[C@]2(C(C)C)C[C@H]12` (some centres undefined), the Potency entry in test [1], in [2], in test [7] and in test [3] was “inactive” each time. Further, the outcome in test [4], in [8] and in [6] was inactive.
As to `CC(C)N(C(=O)COc1nnc(C(F)(F)F)s1)c1ccc(F)cc1`, the Potency result in [1], in test [2] and in [9] was “inactive” throughout. For the same molecule, the result in [4], in test [8] and in test [6] was inactive.
Regarding `[CH3][Sn]([CH3])([Cl])[Cl]`, the Potency result in [1], in [9], in test [7] and in test [3] was “inactive” throughout. The molecule was called inactive in test [4], in test [5], in test [8] and in test [6].
With `O=C(OC1CCCCC1)c1ccccc1C(=O)OC1CCCCC1`, the Potency entry in test [1] and in test [2] was “inactive” each time. Moreover, in test [3], the Potency was 28.8 µM (active). Also, the result in [4], in [5], in test [8] and in [6] was inactive.
Consider `C=CC(=O)OCC(C)O` (centres undefined), for which the Potency entry in test [1], in test [9], in test [7] and in test [3] was “inactive” each time. The molecule was classed as inactive in test [4], in [5], in [8] and in [6].
For `O=[Se]=O`, the Potency result in test [1] and in test [2] was “inactive” throughout. In addition, the Potency in test [9] was 764 nM (active). The outcome in [4], in test [8] and in test [6] was inactive.
Turning to `O=[N+]([O-])c1ccc(F)c([N+](=O)[O-])c1`, the Potency entry in test [1] and in test [2] was “inactive” throughout. The Potency in test [9] is 10.6 µM (active) and 27.6 µM (active). Also, the outcome in test [4], in test [5], in [8] and in test [6] was inactive.
Regarding `CCCC(Cn1cncn1)c1ccc(Cl)cc1Cl` (centres undefined), the Potency entry in [1], in [2] and in test [9] was “inactive” in each case. Also, the molecule was called inactive in [4], in test [5], in [8] and in [6].
Consider `CCCN(CCC)c1c([N+](=O)[O-])cc(S(C)(=O)=O)cc1[N+](=O)[O-]`, for which the Potency result in [1], in [2] and in test [9] was “inactive” throughout. For the same molecule, the molecule was classed as inactive in test [4], in test [5], in test [8] and in [6].
`Clc1cccc2ccccc12`: the Potency entry in test [1], in [9], in test [7] and in [3] was “inactive” throughout. Besides, the molecule was called inactive in test [4], in [8] and in test [6].
`Clc1cc(Cl)c(Cl)c(Cl)c1`: the Potency entry in test [1], in [2], in test [7] and in test [3] was “inactive” in each case. Besides, the molecule was called inactive in test [4], in test [5], in [8] and in [6].
`O=[N+]([O-])C(Br)(CO)CO`: the Potency result in test [1], in test [9], in [7] and in [3] was “inactive” in each case. Besides, the outcome in test [4], in test [5], in test [8] and in test [6] was inactive.
On to `CCOP(=S)(OCC)SCn1nnc2ccccc2c1=O`, for which the Potency result in [1] is “inactive”. Moreover, the Potency in [2], in test [7] and in test [3] was 27.3 µM (active) throughout. Besides, the outcome in test [4], in [5], in [8] and in test [6] was inactive.
Regarding `O=C(O)C1(c2ccc3c(c2)OC[C@H](Cc2ccc(-c4ccccc4)cc2)[C@H]3O)CCCC1`, the Potency result in test [1], in [9] and in [7] was “inactive” in each case. In addition, the call in test [4], in [5] and in test [6] was inactive.
